Measured values as given in PubChem BioAssay AID1159580 (chemical genetic matrix, 2015).
Values joined by “and” are separate entries in the source; they are usually repeats but may differ in a detail not shown here. Identical values can stand only once. The campaign covered roughly 5,500 compounds. About 2,000 (36%) were called active. Not shown: some 18% with an inconclusive outcome. No stated cut-off is given here; in the data, active means normalized growth mostly below about 0.91 (no sharp cut-off); inconclusive means no clear call, values can overlap the other calls; inactive means mostly above about 0.92. The list shows a part of the results.

Assay: chemical genetic growth profiling, strain panel (AID 1159580);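 further: tested at 20 µM; growth read once vehicle control cultures reached saturation at 30 °C; 1 = growth at the plate median or of vehicle wells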
Details: S. cerevisiae deletion strains, growth OD
[1] = locus YGR078C, strain PAC10, stronger effect = lower value
[2] = locus YGR229C, strain SMI1, stronger effect = lower value
[3] = locus YJR075W, strain HOC1, stronger effect = lower value
[4] = locus YAL013W, strain DEP1, stronger effect = lower value
[5] = locus YBR229C, strain ROT2, stronger effect = lower value
[6] = locus YDL101C, strain DUN1, stronger effect = lower value
[7] = locus YDR150W, strain NUM1, stronger effect = lower value
[8] = locus YEL061C, strain CIN8, stronger effect = lower value
[9] = locus YHR030C, strain SLT2, stronger effect = lower value
[10] = locus YJR043C, strain POL32, stronger effect = lower value
[11] = locus YLR039C, strain RIC1, stronger effect = lower value
[12] = locus YLR262C, strain YPT6, stronger effect = lower value
[13] = locus YMR263W, strain SAP30, stronger effect = lower value
[14] = locus YPL055C, strain LGE1, stronger effect = lower value
[15] = locus YPL241C, strain CIN2, stronger effect = lower value

Measured: normalized growth

NC1C=CC=C(C(=O)O)C1 (stereo not given)
inactive: locus YAL040C, strain CLN3, stronger effect = lower value 0.969 | locus YCL061C, strain MRC1 (second series), stronger effect = lower value 0.989 | locus YER002W, strain NOP16, stronger effect = lower value 0.992 | [1] 1 | [2] 0.999 | [3] 0.994 | locus YNL175C, strain NOP13, stronger effect = lower value 0.995 | locus YNL197C, strain WHI3, stronger effect = lower value 0.979 | locus YNL224C, strain SQS1, stronger effect = lower value 1 | locus YOR083W, strain WHI5 (second series), stronger effect = lower value 0.986

Fc1cc2n[nH]nc2cc1Cl
inactive: [4] 1 | [5] 0.989 | [6] 0.97 | [7] 0.919 | [8] 0.992 | [1] 0.972 | [9] 0.977 | locus YHR087W, strain rtc3, stronger effect = lower value 0.997 | [10] 0.997 | [3] 0.958 | [11] 1.06 | locus YLR058C, strain SHM2 (second series), stronger effect = lower value 0.978 | locus YLR085C, strain ARP6, stronger effect = lower value 0.94 | [12] 1.06 | locus YML094W, strain GIM5, stronger effect = lower value 0.979 | locus YMR219W, strain ESC1, stronger effect = lower value 0.985 | [13] 0.931 | locus YNL153C, strain GIM3, stronger effect = lower value 0.995 | locus YNL298W, strain CLA4 (second series), stronger effect = lower value 0.977 | locus YNL322C, strain KRE1, stronger effect = lower value 0.974 | locus YNR030W, strain Alg12, stronger effect = lower value 0.993 | [14] 0.931 | [15] 0.978 | locus YPR135W, strain CTF4, stronger effect = lower value 0.945

CC(=O)O[C@H]1C[C@@H](OC(C)=O)C(C)(C)C2C[C@@H](OC(C)=O)[C@@]3(C)C4=CC(=O)O[C@@H](c5ccoc5)[C@]4(C)CCC3[C@]21C (stereo not given in full)
inactive: [4] 1.01 | locus YAL021C, strain ccr4, stronger effect = lower value 1.02 | locus YAL026C, strain drs2, stronger effect = lower value 1 | locus YAL030W, strain snc1, stronger effect = lower value 0.998 | locus YBL061C, strain skt5, stronger effect = lower value 0.997 | locus YBR009C, strain hhf1, stronger effect = lower value 0.99 | locus YBR021W, strain FUR4, stronger effect = lower value 0.993 | locus YBR023C, strain chs3, stronger effect = lower value 0.982 | locus YBR171W, strain sec66, stronger effect = lower value 1 | [5] 1 | locus YBR231C, strain swc5, stronger effect = lower value 0.989 | locus YBR279W, strain paf1, stronger effect = lower value 1 | locus YCL011C, strain gbp2, stronger effect = lower value 1 | locus YCL016C, strain dcc1, stronger effect = lower value 0.997 | locus YCL029C, strain bik1, stronger effect = lower value 1 | locus YCL061C, strain MRC1, stronger effect = lower value 0.994 | locus YCL069W, strain vba3, stronger effect = lower value 1.01 | locus YCR088W, strain abp1, stronger effect = lower value 0.999 | locus YDL005C, strain med2, stronger effect = lower value 0.989 | locus YDL035C, strain GPR1, stronger effect = lower value 1.01 | locus YDL040C, strain nat1, stronger effect = lower value 0.983 | locus YDL074C, strain BRE1, stronger effect = lower value 0.993 | [6] 1 | locus YDL185W, strain tfp1, stronger effect = lower value 1.01 | locus YDL192W, strain arf1, stronger effect = lower value 1 | locus YDR001C, strain nth1, stronger effect = lower value 1 | locus YDR069C, strain doa4, stronger effect = lower value 0.983 | locus YDR101C, strain arx1, stronger effect = lower value 1 | locus YDR137W, strain rgp1, stronger effect = lower value 0.998 | [7] 1.01 | locus YDR159W, strain sac3, stronger effect = lower value 0.968 | locus YDR162C, strain NBP2, stronger effect = lower value 1.03 | locus YDR195W, strain ref2 0.961 | locus YDR297W, strain sur2, stronger effect = lower value 1 | locus YDR318W, strain mcm21, stronger effect = lower value 1 | locus YDR334W, strain swr1, stronger effect = lower value 0.997 | locus YDR335W, strain msn5, stronger effect = lower value 1 | locus YDR388W, stronger effect = lower value 0.999 | locus YDR392W, strain spt3, stronger effect = lower value 0.963 | locus YDR502C, strain sam2, stronger effect = lower value 0.98 | locus YEL003W, strain gim4, stronger effect = lower value 1.01 | locus YEL037C, strain rad23, stronger effect = lower value 1.02 | locus YEL061C, strain CIN8 (second series), stronger effect = lower value 1 | [8] 0.997 | locus YER015W, strain faa2, stronger effect = lower value 0.998 | locus YER016W, strain bim1, stronger effect = lower value 0.991 | locus YER110C, stronger effect = lower value 0.997 | locus YER111C, strain swi4, stronger effect = lower value 1 | locus YER155C, strain BEM2 (second series), stronger effect = lower value 0.975 | locus YER155C, strain BEM2, stronger effect = lower value 0.995 | locus YER167W, strain BCK2, stronger effect = lower value 1.01 | locus YFR010W, strain ubp6, stronger effect = lower value 1.01 | locus YGL078C, strain dbp3, stronger effect = lower value 1.01 | locus YGL086W, strain mad1, stronger effect = lower value 0.985 | locus YGL167C, strain pmr1, stronger effect = lower value 0.996 | locus YGL173C, strain kem1, stronger effect = lower value 1 | locus YGL227W, strain vid30, stronger effect = lower value 0.998 | locus YGL240W, strain doc1, stronger effect = lower value 0.973 | locus YGL248W, strain PDE1, stronger effect = lower value 1 | locus YGL253W, strain hxk2, stronger effect = lower value 1.01 | [1] 1.01 | locus YGR135W, strain pre9, stronger effect = lower value 0.992 | [2] 1.05 | locus YGR252W, strain gcn5, stronger effect = lower value 0.922 | locus YHR013C, strain ard1, stronger effect = lower value 0.987 | locus YHR027C, strain rpn1, stronger effect = lower value 0.994 | [9] 1.01 and 0.97 | locus YHR079C, strain IRE1 (second series), stronger effect = lower value 1 | locus YHR079C, strain IRE1, stronger effect = lower value 0.982 | locus YHR094C, strain hxt1, stronger effect = lower value 1 | locus YHR129C, strain ARP1, stronger effect = lower value 1.01 | locus YHR142W, strain chs7, stronger effect = lower value 1.03 | locus YHR200W, strain rpn10, stronger effect = lower value 0.993 | locus YIL066C, strain RNR3, stronger effect = lower value 1.01 | locus YIL073C, strain SPO22, stronger effect = lower value 1.03 | locus YIL125W, strain kgd1, stronger effect = lower value 0.995 | locus YIR030C, strain dcg1, stronger effect = lower value 0.998 | locus YJL092W, strain hpr5, stronger effect = lower value 1.01 | locus YJL095W, strain BCK1 (second series), stronger effect = lower value 1 | locus YJL095W, strain BCK1, stronger effect = lower value 1.01 and 0.953 | locus YJL115W, strain asf1, stronger effect = lower value 0.999 | locus YJL129C, strain trk1, stronger effect = lower value 1.01 | locus YJL134W, strain LCB3, stronger effect = lower value 1.01 | locus YJL154C, strain vps35, stronger effect = lower value 0.999 | locus YJL164C, strain tpk1, stronger effect = lower value 1 | locus YJL166W, strain qcr8, stronger effect = lower value 0.994 | locus YJL168C, strain set2, stronger effect = lower value 0.994 | locus YJL187C, strain SWE1 (second series), stronger effect = lower value 1.01 | locus YJL187C, strain SWE1, stronger effect = lower value 0.997 | [10] 1.01 | locus YJR066W, strain TOR1, stronger effect = lower value 0.941 | locus YKL009W, strain mrt4, stronger effect = lower value 0.99 | locus YKL068W, stronger effect = lower value 1.01 | locus YKL085W, strain MDH1 (second series), stronger effect = lower value 0.991 | locus YKL085W, strain MDH1, stronger effect = lower value 0.991 | locus YKL160W, strain elf1, stronger effect = lower value 0.995 | locus YKR001C, strain vps1, stronger effect = lower value 0.992 | locus YKR026C, strain gcn3, stronger effect = lower value 1.01 | locus YKR091W, strain srl3, stronger effect = lower value 1 | locus YLL001W, strain dnm1, stronger effect = lower value 1.02 | locus YLL026W, stronger effect = lower value 0.998 | locus YLL041C, strain sdh2, stronger effect = lower value 1 | locus YLR027C, strain aat2, stronger effect = lower value 0.982 | [11] 1.05 | locus YLR058C, strain SHM2, stronger effect = lower value 1.01 | locus YLR102C, strain apc9, stronger effect = lower value 0.989 | locus YLR113W, strain HOG1, stronger effect = lower value 1.03 | locus YLR221C, strain rsa3, stronger effect = lower value 0.989 | locus YLR258W, strain gsy2, stronger effect = lower value 0.978 | locus YLR262C, strain YPT6 (second series), stronger effect = lower value 0.983 | [12] 1.09 | locus YLR268W, strain sec22, stronger effect = lower value 1.01 | locus YLR320W, strain mms22, stronger effect = lower value 0.977 | locus YLR330W, strain CHS5, stronger effect = lower value 1.01 | locus YLR342W, strain FKS1, stronger effect = lower value 0.991 | locus YLR357W, strain rsc2, stronger effect = lower value 0.994 | locus YLR370C, strain arc18, stronger effect = lower value 1 | locus YLR371W, strain rom2, stronger effect = lower value 0.995 | locus YLR384C, strain iki3, stronger effect = lower value 0.977 | locus YLR418C, strain cdc73, stronger effect = lower value 0.973 | locus YML016C, strain PPZ1, stronger effect = lower value 1 | locus YML032C, strain rad52, stronger effect = lower value 1 | locus YML120C, strain ndi1, stronger effect = lower value 1 | locus YML124C, strain tub3, stronger effect = lower value 0.998 | locus YMR058W, strain fet3, stronger effect = lower value 1.02 | locus YMR078C, strain ctf18, stronger effect = lower value 0.989 | locus YMR125W, strain sto1, stronger effect = lower value 0.998 | locus YMR129W, stronger effect = lower value 1.01 | locus YMR205C, strain PFK2, stronger effect = lower value 1.01 | locus YMR223W, strain ubp8, stronger effect = lower value 0.988 | locus YMR231W, strain pep5, stronger effect = lower value 0.962 | [13] 1.01 | locus YMR307W, strain GAS1, stronger effect = lower value 1.05 | locus YNL067W, strain RPL9B, stronger effect = lower value 1.01 | locus YNL071W, strain lat1, stronger effect = lower value 1.01 | locus YNL183C, strain NPR1, stronger effect = lower value 0.961 | locus YNL209W, strain ssb2, stronger effect = lower value 0.992 | locus YNL233W, strain BNI4, stronger effect = lower value 1.02 | locus YNL248C, strain rpa49, stronger effect = lower value 1 | locus YNL250W, strain rad50, stronger effect = lower value 1.01 | locus YNL271C, strain bni1, stronger effect = lower value 1 | locus YNL298W, strain CLA4, stronger effect = lower value 0.995 | locus YNL307C, strain MCK1, stronger effect = lower value 0.995 | locus YNL322C, strain KRE1 (second series), stronger effect = lower value 0.992 | locus YNR049C, strain mso1, stronger effect = lower value 1 | locus YNR052C, strain pop2, stronger effect = lower value 0.995 | locus YOL006C, strain TOP1, stronger effect = lower value 1 | locus YOL012C, strain htz1 0.751 | locus YOL147C, strain pex11, stronger effect = lower value 0.996 | locus YOR001W, strain rrp6, stronger effect = lower value 0.979 | locus YOR061W, strain CKA2, stronger effect = lower value 1 | locus YOR069W, strain VPS5, stronger effect = lower value 0.999 | locus YOR070C, strain gyp1, stronger effect = lower value 1.01 | locus YOR080W, strain dia2, stronger effect = lower value 0.981 | locus YOR083W, strain WHI5, stronger effect = lower value 1.01 | locus YOR106W, strain vam3, stronger effect = lower value 1 | locus YOR136W, strain idh2, stronger effect = lower value 0.991 | locus YOR144C, strain elg1, stronger effect = lower value 0.99 | locus YOR184W, strain ser1, stronger effect = lower value 0.999 | locus YOR231W, strain MKK1, stronger effect = lower value 0.978 | locus YOR265W, strain rbl2, stronger effect = lower value 0.993 | locus YOR270C, strain vph1, stronger effect = lower value 1.04 | locus YOR290C, strain snf2, stronger effect = lower value 1 | locus YOR316C, strain cot1, stronger effect = lower value 1 | locus YPL051W, strain arl3, stronger effect = lower value 0.977 | [14] 1.01 | locus YPL078C, strain atp4, stronger effect = lower value 1 | locus YPL106C, strain sse1, stronger effect = lower value 0.975 | locus YPL240C, strain hsp82, stronger effect = lower value 0.997 | [15] 1.01 | locus YPL256C, strain CLN2, stronger effect = lower value 0.957 | locus YPR119W, strain clb2, stronger effect = lower value 0.995 | locus YPR141C, strain kar3, stronger effect = lower value 1.01 | locus YPR163C, strain tif3, stronger effect = lower value 1 | locus YPR167C, strain met16, stronger effect = lower value 0.995 | strain wtn01, stronger effect = lower value 0.993
